A selection: hits, their analogues and other compounds. The true share with any hit is near 3.1%.
S-ASM inh = inhibitors of human secretory acid sphingomyelinase; Potency, µM (doses to about 57.5 µM), actives largely listed as inhibitors; AID 504937; 340,000 tested, 0.006% active; placental ASM, HMU-PC fluorogenic substrate, 60 min
Target sequence (P17405 47-631 limits assumed): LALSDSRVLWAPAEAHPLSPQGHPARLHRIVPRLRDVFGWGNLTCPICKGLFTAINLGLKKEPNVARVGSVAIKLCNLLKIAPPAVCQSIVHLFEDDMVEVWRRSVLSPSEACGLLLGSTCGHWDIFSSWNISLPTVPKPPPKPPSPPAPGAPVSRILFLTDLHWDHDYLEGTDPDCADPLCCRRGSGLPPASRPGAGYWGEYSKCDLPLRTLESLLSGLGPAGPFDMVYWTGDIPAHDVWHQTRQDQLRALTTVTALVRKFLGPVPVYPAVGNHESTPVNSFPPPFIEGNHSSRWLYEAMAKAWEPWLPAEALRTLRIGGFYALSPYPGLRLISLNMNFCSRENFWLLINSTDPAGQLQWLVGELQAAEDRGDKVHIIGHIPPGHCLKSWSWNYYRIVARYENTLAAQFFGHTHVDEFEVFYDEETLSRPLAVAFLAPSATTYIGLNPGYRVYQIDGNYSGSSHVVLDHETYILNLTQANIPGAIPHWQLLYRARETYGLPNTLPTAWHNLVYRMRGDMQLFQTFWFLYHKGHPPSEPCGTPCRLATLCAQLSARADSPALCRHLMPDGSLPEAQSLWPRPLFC
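HMU-PC0 cleavage (9 uM final) by human placental ASM, 60 min at 37 °C following 10 min compound exposure at RT; stopped at pH 10, fluorescence Ex 386/Em 447 nm.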
Pin1 inhibitor = blocks the human prolyl isomerase Pin1 | AID 504891 | Pin1 FP peptide displacement, HiFluor488, 10 min | Q13526 | Potency, µM (top dose mostly 115 µM), actives largely listed as inhibitors | 390,000 tested, 0.009% active; active means well fitted inhibition curve with a large enough effect in the polarisation, with a control signal flat, not every such curve was filed as active; inconclusive means small, poorly fitted or top-dose-only effect, or effect the other way, or a change in a side signal; inactive means no such curve, though single readings can be large or run the other way; the % refers to the polarisation
Target sequence (Q13526 whole entry, looked up): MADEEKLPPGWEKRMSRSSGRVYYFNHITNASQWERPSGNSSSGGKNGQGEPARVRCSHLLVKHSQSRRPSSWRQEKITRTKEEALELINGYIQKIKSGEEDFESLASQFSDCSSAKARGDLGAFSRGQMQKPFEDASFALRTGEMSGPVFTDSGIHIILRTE
Tb PFK inh = T. brucei PFK enzyme inhibition; Potency, µM (highest dose often 57.5 µM), actives largely listed as inhibitors; O15648; AID 485367; 330,000 tested, 0.17% active; T. brucei PFK, ADP-Glo luminescence; further: nearly all actives have a fitted effect of over 60% in size
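ADP-Glo luminescence quantified ADP after 45 min at room temperature, with 1.25 nM T. brucei PFK, 0.1 mM ATP and 0.5 mM fructose-6-phosphate in pH 8.0 TEA buffer. qHTS titrations up to 57 µM; curves classified by quality.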
VDR inhibitor = blocks the human vitamin D receptor | 400,000 tested, 0.93% active | VDR-SRC2-3 peptide fluorescence polarization, 2 h | P11473 | Potency, µM, actives largely listed as inhibitors
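The screen uses fluorescence polarization to detect compounds that interfere with recruitment of the SRC2-3 coactivator peptide to VDR; plates are read after 2 h at room temperature.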
TDP1 block = inhibitors of human tyrosyl-DNA phosphodiesterase TDP1; Potency, µM (highest dose often 130 µM), actives largely listed as inhibitors; 350,000 tested, 0.28% active; recombinant TDP1, AlphaScreen DNA substrate cleavage; further: nearly all actives have a fitted effect of over 40% in size
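E. coli-derived human Tdp1, 1 nM final. Cpd preinc 15 min RT; substrate 15 nM final, 5 min RT; AS bead mix 10 ug/ml final, 10 min RT. Signal loss = tyrosine-FITC cleavage. No-enzyme wells = max signal.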
PLK1 PBD inh = inhibitors of human PLK1 polo-box domain binding | P53350 | Plk1 PBD binding of FITC phosphopeptide, fluorescence polarization | Potency, µM, hits mostly inhibitors | 360,000 tested, 2.8% active | AID 720504; further: series mostly up to about 57 µM; nearly all actives have a fitted effect of over 65% in size
USP1-UAF1 confirm = blocks human USP1/UAF1 cleavage of Ub-Rhodamine; shares compounds with VDR inhibitor; Ub-Rhodamine cleavage, fluorescence kinetic read; Potency, µM (top dose mostly 56.8 µM), actives largely listed as inhibitors; 50 tested, 50% active; AID 540327
VDR confirm = inhibits human vitamin D receptor, primary hit validation; Potency, µM, most hits filed as inhibitors; 840 tested, 89% active; shares compounds with VDR inhibitor; VDR-coactivator inhibition assay, qHTS confirmation
VDR FP = VDR (human) coactivator binding inhibition, fluorescein polarization; shares compounds with VDR inhibitor; VDR-coactivator binding, fluorescein fluorescence polarization; Potency, µM (top dose mostly 57.1 µM), hits mostly inhibitors; 840 tested, 48% active; AID 602200
VDR bla = VDR (human) inhibition, cell-based beta-lactamase validation | AID 602202 | Potency, µM (top dose mostly 46.1 µM), hits mostly inhibitors | VDR beta-lactamase reporter cells, FRET ratio; cells co-treated with VDR agonist LG190178 | shares compounds with VDR inhibitor | 840 tested, 23% active
VDR cytotox = cell toxicity, VDR inhibitor hit counter-screen; Potency, µM (top dose mostly 48.3 µM), hits mostly cytotoxic; 840 tested, 18% active; shares compounds with VDR inhibitor; cytotoxicity counter-screen, cell viability, qHTS; AID 602204; further: nearly all actives have a fitted effect of over 75% in size
Large screens that a line does not name were inactive (follow-up assays come after a bar, where shown). Unless noted, the call rests on the fitted dose curve; in most records, active means well fitted curve in the direction sought with a large enough effect; inconclusive means small, poorly fitted or top-dose-only effect, or another doubt; inactive means no such curve, though single readings can be large; an effect the other way counts as inactive or inconclusive.

N=c1c2c(ncn1-c1ccccc1)Oc1ccc3ccccc3c1C2c1ccc2c(c1)OCO2 (stereo not drawn)	none (no result: S-ASM inh, Tb PFK inh, VDR inhibitor, TDP1 block, PLK1 PBD inh)
COc1ccc(CN(Cc2ccccc2)C(=O)c2ccccc2)cc1COc1ccc(NC(C)=O)cc1	none (no result: S-ASM inh, Tb PFK inh, VDR inhibitor, PLK1 PBD inh)
Cc1ccnc(NC(c2ccccc2)c2ccc3cccnc3c2O)c1 (stereo not drawn)	VDR inhibitor inconclusive, PLK1 PBD inh inconclusive (no result: Tb PFK inh, TDP1 block)
Cc1ccc(C(=O)Nc2c(C(=O)NCc3ccc(Cl)cc3)sc3nc(C)cc(C)c23)cc1	none (no result: S-ASM inh, Tb PFK inh, PLK1 PBD inh)
O=C1C(=O)c2c(C(=O)c3ccccc3)coc2-c2ccccc21	VDR inhibitor 3.2µM, PLK1 PBD inh inconclusive | VDR confirm 4.2 | VDR FP inconclusive | VDR bla inconclusive | VDR cytotox 18µM
COc1ccc(-c2c(O)c3cc(O)cc(O)c3oc2=O)cc1	none (no result: S-ASM inh, Pin1 inhibitor, Tb PFK inh, PLK1 PBD inh)
O=C(c1coc(=O)c(Br)c1)N1CCC(C(O)(c2ccccc2)c2ccccc2)CC1	none
Cc1nn(-c2ccccc2)c(-n2cccc2)c1C(=O)NCCCN1CCN(c2ccccc2F)CC1	none (no result: S-ASM inh, Tb PFK inh, PLK1 PBD inh)
CC(C(=O)Nc1ccccc1)C(=O)Nc1ccccc1	none (no result: TDP1 block)
O=C1ON=C(c2ccccc2)/C1=C/c1ccco1	Pin1 inhibitor inconclusive, VDR inhibitor inconclusive, PLK1 PBD inh 1.1µM | VDR confirm 8.4 | VDR FP inconclusive | VDR bla inactive | VDR cytotox inconclusive
NC(=O)c1ccc(N=C2C(=O)Nc3ccc([N+](=O)[O-])cc32)cc1	VDR inhibitor inconclusive, PLK1 PBD inh inconclusive | VDR confirm 0.63 | VDR FP 0.71µM | VDR bla inactive | VDR cytotox inactive
COc1ccc(NC(=O)c2ccc(N3C(=O)C4CC=C(Cl)CC4C3=O)cc2)cc1 (stereo not drawn)	none (no result: TDP1 block)
Cc1ccc(C)c(CN2C(=O)CSc3ccc(C(=O)NCc4ccc(F)cc4)cc32)c1	none (no result: S-ASM inh, Tb PFK inh, PLK1 PBD inh)
CCOc1cc(/C=C2\COc3ccccc3C2=O)cc(Br)c1OCC(=O)N(C)C	VDR inhibitor 20µM | VDR confirm 6 | VDR FP inconclusive | VDR bla inconclusive | VDR cytotox 18µM
CCOC(=O)CCS(=O)(=O)c1nc(-c2ccccc2)cc(C(F)(F)F)n1	VDR inhibitor 45µM, PLK1 PBD inh inconclusive | VDR confirm 6 | VDR FP 10µM | VDR bla inconclusive | VDR cytotox inconclusive
O=C1/C(=C/c2ccncc2)CCC/C1=C\c1ccncc1	VDR inhibitor 7.08µM, PLK1 PBD inh 21.2µM | VDR confirm 5.32 | VDR FP 3.55µM | VDR bla 3.26µM | VDR cytotox 20.6µM
COc1ccccc1NC(c1cccnc1)c1ccc2cccnc2c1O (stereo not drawn)	Tb PFK inh inconclusive, VDR inhibitor 50.1µM, PLK1 PBD inh 2.99µM | VDR confirm 9.47 | VDR FP inconclusive | VDR bla inactive | VDR cytotox inactive
Cc1ccc2nc(Cc3ccc(N)cc3)oc2c1	none
COC(=O)c1ccc(NC(=O)c2nc(S(=O)(=O)Cc3cccc(C)c3)ncc2Cl)cc1	VDR inhibitor 20µM, PLK1 PBD inh inconclusive | VDR confirm 5.97 | VDR FP inconclusive | VDR bla 14.6µM | VDR cytotox 11.6µM
Cc1ccc(-c2csc(-c3cc4c([nH]c3=O)CC(c3ccccc3)CC4=O)n2)cc1 (stereo not drawn)	Pin1 inhibitor inconclusive (no result: S-ASM inh, Tb PFK inh, PLK1 PBD inh)
O=C(Nc1ccccc1)C(Cc1ccccc1)c1ccccc1 (stereo not drawn)	none (no result: Tb PFK inh, TDP1 block)
COc1ccc(/C=C2/C(=O)ON=C2c2ccccc2)cc1OC	VDR inhibitor 40µM, PLK1 PBD inh 1.9µM | VDR confirm 21 | VDR FP inconclusive | VDR bla inactive | VDR cytotox inactive
COc1ccc(C(Nc2cc(C)ccn2)c2ccc3ccc(C)nc3c2O)cc1 (stereo not drawn)	VDR inhibitor inconclusive, PLK1 PBD inh 15µM (no result: TDP1 block) | VDR confirm 6.31 | VDR FP 3.55µM | VDR bla inactive | VDR cytotox inactive
C=CC(C)(C)c1[nH]c2ccccc2c1C1=C(O)C(=O)C(c2c[nH]c3c(CC=C(C)C)cccc23)=C(O)C1=O	VDR inhibitor 17.8µM, TDP1 block inconclusive (no result: S-ASM inh, Pin1 inhibitor, Tb PFK inh, PLK1 PBD inh) | USP1-UAF1 confirm inconclusive
CCOc1ccc(C(=O)CCN2CCCCCC2)cc1	VDR inhibitor 25.1µM, PLK1 PBD inh 10.6µM | VDR confirm 26.7 | VDR FP inconclusive | VDR bla inconclusive | VDR cytotox inconclusive
CCOC(=O)c1ccc(NC(=O)c2nc(S(=O)(=O)Cc3ccccc3)ncc2Cl)cc1	VDR inhibitor 31.6µM, PLK1 PBD inh 11.9µM | VDR confirm 13.4 | VDR FP inconclusive | VDR bla 14.6µM | VDR cytotox 13µM
CCCCCCCOc1ccc(C2(C)NC(=O)NC2=O)cc1 (stereo not drawn)	Pin1 inhibitor inconclusive
COc1ccc(S(=O)(=O)CC(=O)c2cc3cc(Br)ccc3oc2=O)cc1	Tb PFK inh inconclusive, VDR inhibitor inconclusive, PLK1 PBD inh 1.68µM | VDR confirm 10 | VDR FP 3.98µM | VDR bla inactive | VDR cytotox inactive
